From PubChem BioAssay AID1851 (National Center for Advancing Translational Sciences (NCATS), 2009)
“And” between values parts separate entries of the source, which are not always exact repeats. Identical values can stand only once. The whole screen tested about 16,000 compounds, of which about 5,800 (36%) were called active. Another 23% or so got no clear call; they are omitted. This is one part of the list. Unmarked numbers belong to inactive results. Calls follow the shape of the dose curve; as a rule, active = well fitted curve in the direction sought with a large enough effect; inconclusive = small, poorly fitted or top-dose-only effect, or effect the other way; inactive = no such curve, though single readings can be large or run the other way.

The molecules below were run against Cytochrome P450 2C19 (Homo sapiens) (UniProt P33261) (assay: Cytochrome panel assay with activity outcomes). Conditions: recombinant CYP, pro-luciferin dealkylation, luminescence, p450-cyp2c19; series mostly up to 57.1 µM; activity, negative = inhibition: at the top concentration.
Sequence of Cytochrome P450 2C19 (Homo sapiens) (P33261 whole entry, looked up): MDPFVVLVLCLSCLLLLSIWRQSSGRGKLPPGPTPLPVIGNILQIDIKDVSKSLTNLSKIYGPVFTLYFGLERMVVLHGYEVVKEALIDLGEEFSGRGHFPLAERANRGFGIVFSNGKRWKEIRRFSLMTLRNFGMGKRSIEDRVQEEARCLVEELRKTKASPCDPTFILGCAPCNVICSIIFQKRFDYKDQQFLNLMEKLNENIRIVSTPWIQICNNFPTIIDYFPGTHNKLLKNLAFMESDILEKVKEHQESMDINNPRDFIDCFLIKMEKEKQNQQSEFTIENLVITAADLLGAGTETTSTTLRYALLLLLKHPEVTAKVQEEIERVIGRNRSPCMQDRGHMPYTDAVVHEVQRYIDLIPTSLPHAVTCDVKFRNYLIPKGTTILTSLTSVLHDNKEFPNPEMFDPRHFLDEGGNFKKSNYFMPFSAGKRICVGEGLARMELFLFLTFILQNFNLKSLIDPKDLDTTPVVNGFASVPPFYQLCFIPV
% is scaled to controls: 0 for no effect and ±100 for the full control effect.

Row | Compound | activity, negative = inhibition | AC50
1 | CN(Cc1ccco1)c1ncnc2ccc(-c3cccc(NS(C)(=O)=O)c3)cc12 |  | 7940 nM (active)
2 | O=C(c1cnccn1)N1CCC2(CC1)CN(c1cccc(-c3ccccc3)c1)C2 | -33.5% | 
3 | COC(=O)c1sccc1NC(=O)CSc1ccc(Cl)cc1 |  | 7080 nM (active)
4 | Cc1ccc(Cn2cccc(NC(=O)NC3CCCCC3)c2=O)cc1 |  | 14100 nM (active)
5 | CN1CC(c2ccccc2)C2(COc3ccccc3C2=O)C12C(=O)Nc1ccccc12 (centres undefined) |  | 1120 nM (active)
6 | O=S(=O)(/N=C(/Nc1ccc(F)cc1F)c1ccc(Cl)cc1)c1ccccc1 | -10.4% | 
7 | COc1cccc(Nc2ncc3nc(-c4ccc(F)cc4)c(=O)n(CCC#N)c3n2)c1 | -41.5% | 
8 | Cc1ccc(S(=O)(=O)/N=C2/NC(=O)/C(=C/c3cccnc3)S2)cc1 |  | 2240 nM (active)
9 | CN1CCN(c2ncc3nc(-c4cn(C)c5ccccc45)c(=O)n(-c4ccccc4)c3n2)CC1 | -27.7% | 
10 | COc1ccc(Oc2ncc3nc(C)c(=O)n(-c4ccc(OC)cc4)c3n2)cc1 | -22% | 
11 | Cc1cccc(-c2nsc(SCC(=O)Nc3nccs3)n2)c1 |  | 1780 nM (active)
12 | NC(=O)NC(=O)CSc1nnc(-c2ccco2)n1Cc1ccccc1 | -15.5% | 
13 | CCn1c(SC)nnc1C1CCN(S(=O)(=O)c2ccc(OC)cc2)CC1 | -16.5% | 
14 | COc1ccc(CNC(=O)C2CC(c3ccc(OC)cc3)=NO2)cc1 (centres undefined) | -2.25% | 
15 | O=C(c1csnn1)N1CCC2(CC1)CCN(c1ccccc1)CC2 | -19.6% | 
16 | CCOC(=O)C1=C(c2ccccc2)N=c2s/c(=C\c3cccc(O)c3)c(=O)n2C1c1cccs1 (centres undefined) |  | 10000 nM (active)
17 | CC(C)(C)c1cccc(Oc2nn[nH]n2)c1 |  | 7940 nM (active)
18 | O=C(NCC1CCCO1)C1c2ccccc2C(=O)N1Cc1ccc2c(c1)OCO2 (centres undefined) | -28% | 
19 | O=C(O)/C(=C\c1ccc(O)cc1)c1cccc2ccccc12 | -11.8% [at 11.4 µM] | 
20 | CCCCN1CCC(CCC(=O)c2cc(Cl)c(N)cc2OC)CC1 | -9.04% | 
21 | CO[C@@H]1/C=C\O[C@]2(C)Oc3c(C)c(O)c4c(O)c(cc(O)c4c3C2=O)NC(=O)/C(C)=C\C=C/[C@H](C)[C@@H](O)[C@H](C)[C@H](O)[C@H](C)[C@H](OC(C)=O)[C@@H]1C | -13.1% [at 11.4 µM] | 
22 | Cc1ccc(N(CCC#N)C(=O)CSc2ccc3c(c2)OCCO3)cc1 |  | 2000 nM (active)
23 | Cc1ccccc1S(=O)(=O)c1c(C)cc(-c2ccccc2)[nH]c1=O | -7.26% | 
24 | O=C(CCc1ccc(S(=O)(=O)NC2CCCCC2)cc1)N(Cc1ccccc1)Cc1ccccc1 |  | 1410 nM (active)
25 | CC(C)CN1CCCC2(CCN(C(=O)c3csnn3)CC2)C1 | -12.1% | 

Row | Compound | activity, negative = inhibition | AC50
26 | Cc1c(NC(=O)CSc2nnnn2C)c(=O)n(-c2ccccc2)n1C | -10.8% | 
27 | O=C(c1ccccc1-c1nc(-c2ccccc2)no1)N1CCOCC1 | -3.39% | 
28 | CN(C)c1ncc2nc(-c3cccs3)c(=O)n(CCc3ccccc3)c2n1 | -44.5% | 
29 | COc1cccc(Cn2c(=O)c(-c3cc(F)cc(F)c3)nc3cnc(N(C)C)nc32)c1 | 2.39% | 
30 | O=C(CNCCO)N1CCc2ccccc21 | -20.5% | 
31 | CC(C)c1cc(C(F)(F)F)nc(NNc2nc(C(C)C)cc(C(F)(F)F)n2)n1 |  | 2510 nM (active)
32 | CCCNC(=O)OC[C@@H]1O[C@H](CCO/N=C2\c3cc(OC)ccc3O[C@H](c3cccc(OC)c3)[C@H]2O)C=C[C@@H]1Oc1ccc(OC)cc1 |  | 1580 nM (active)
33 | CC[C@@]1(O)C(=O)COc2c1cc1n(c2=O)Cc2c-1nc1cccc(C(C)C)c1c2[Si](C)(C)C | 27.7% | 
34 | O=C(N/N=C1/C[C@@H](O)[C@@H](O)[C@@H]2[C@H]3C(=O)N(c4ccc(F)cc4F)C(=O)[C@@H]3CC[C@@H]12)OCc1ccccc1 | -16.8% [at 11.4 µM] | 
35 | O=S(=O)(c1ccccc1)N1CCC[C@@]2(CCN(c3ccccc3)C2)C1 |  | 316 nM (active)
36 | COC(=O)N1CCC2(CCN(Cc3cc(C(F)(F)F)cc(C(F)(F)F)c3)CC2)CC1 | -39% | 
37 | CCN1C(=O)[C@H]2[C@H]3[C@H](O)[C@H](O)C/C(=N/OC[C@@H](O)COCc4ccco4)[C@@H]3CC[C@@H]2C1=O | 29.6% [at 11.4 µM] and 41.4% [at 11.4 µM] | 
38 | Cc1ccc(N=C/C(C(=O)C(F)(F)F)=C(\O)c2cccs2)cc1 |  | 3160 nM (active)
39 | Cc1ccc2c(c1)N(CCC(=O)NCC1CCCO1)C(=O)CO2 (centres undefined) | -24% | 
40 | O=[N+]([O-])c1ccccc1N=Nc1c(O)[nH]c2ccc(S(=O)(=O)O)cc12 | -23.2% [at 11.4 µM] | 
41 | CCOC(=O)c1c2ccc(OCC(=O)N/N=C/c3ccc(Cl)cc3)cc2n2ccccc12 |  | 2510 nM (active)
42 | CN(N=O)c1ccc(/C=C\c2ccnc3ccccc23)cc1 | 14.4% [at 11.4 µM] | 
43 | Cn1c(=O)c(-c2cccs2)nc2cncnc21 | -45.6% | 
44 | c1cc2c(cc1C1CCCCC1)c1c3n2CCN[C@H]3CCC1 |  | 1000 nM (active)
45 | CS(=O)(=O)N1CCC[C@@]2(CCN(c3ccccc3)C2)C1 |  | 3160 nM (active)
46 | O=S(=O)(c1ccccc1)c1cnc(-c2cccnc2)nc1-c1ccc(Cl)cc1Cl |  | 5010 nM (active)
47 | CN1CCN(c2ncc3nc(-c4cc(F)cc(F)c4)c(=O)n(Cc4cccs4)c3n2)CC1 | -27% | 
48 | COc1ccccc1-c1nc(N2CCN(C)CC2)c2ccccc2n1 | 1.78% | 
49 | COc1ccc(CCNC(=O)COC(=O)c2cnc(C)cn2)cc1 | -61.1% | 
